# Data: PubChem BioAssay AID686978 (National Center for Advancing Translational Sciences (NCATS), 2013)
# The campaign covered roughly 420,000 compounds. About 64,000 (15%) were called active. Roughly 27% stayed inconclusive and do not appear here. Calls come from the whole dose curve; as a rule, active = well fitted inhibition curve with a large enough effect; inconclusive = small, poorly fitted or top-dose-only effect; inactive = flat fitted curve, though single readings scatter. A selection follows.
# Assay: qHTS for Inhibitors of human tyrosyl-DNA phosphodiesterase 1 (TDP1): qHTS in cells in absence of CPT; note: nearly all actives have a fitted effect of over 55% in size
# Settings: DT40 Tdp1-/- hTDP1 cells, no CPT, ATP luminescence, 48 h; activity change, negative = growth inhibition: at 46.2 µM (top of the series)
# Outline: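 Compound effects on proliferation are scored in DT40 Tdp1-/-;hTDP1 cells in the absence of CPT. ATP levels (CellTiter-Glo luminescence) are recorded after a ≥48 hr, 37 °C incubation.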
# % is set by controls: 0 for no effect and ±100 for the full control effect; potency is the fitted concentration of half-maximal effect.
SMILES,"activity change, negative = growth inhibition",Potency
COCc1ccc(CN2CCC(Oc3ccc(C(=O)NCc4ccccn4)cc3)CC2)o1,-22.1% (inactive),–
CCOC(=O)N1CCN(S(=O)(=O)c2ccc(-n3cnnn3)cc2)CC1,-12.2% (inactive),–
O=C(Nc1cccc(Br)c1)C1CC(=O)N(C2CCCC2)C1 (stereo not drawn),-7.2% (inactive),–
COc1ccc(NC(=O)Nc2ccc3c(c2)C(=O)N([C@H](C)CO)C[C@H](C)[C@@H](CN(C)C(=O)Nc2ccc4c(c2)OCO4)O3)cc1,-10% (inactive),–
CS(=O)(=O)N(CC(=O)N1CCN(c2ccc(F)cc2)CC1)C1CCCCC1,-11.2% (inactive),–
O=C(Oc1ccc(Br)cc1)c1cccnc1,-13.7% (inactive),–
Cc1ccc(Cn2cc(CN3CC(N4CCN(C)CC4)CS3(=O)=O)nn2)cc1 (stereo not drawn),-22.6% (inactive),–
COc1ccc(N(C)S(=O)(=O)c2cccc3nsnc23)cc1,-17.9% (inactive),–
CC1C(=O)N(Cc2ccccc2)c2ccccc2N1C(=O)c1ccccc1 (stereo not drawn),–,13 µM (active)
COc1ccc(/C=C2\NC(=O)[C@@H]3Cc4ccccc4CN3C2=O)cc1,-8.4% [at 9.04 µM] (inactive),–
CC(=O)Oc1cccc(N2C(=O)CC(Nc3ccc(N4CCOCC4)cc3)C2=O)c1 (stereo not drawn),2.95% (inactive),–
CC1CCc2sc(C(=O)NCC(c3ccco3)N3CCCCC3)cc2C1 (stereo not drawn),–,10.3 µM (active)
CS(=O)(=O)c1ccc(Cl)c(NC(=O)COC(=O)c2ncc(Cl)c(Cl)c2Cl)c1,-3.02% (inactive),–
CC(NC(=O)c1ccc(Cl)cc1)C(=O)N1CCCCC1 (stereo not drawn),-9.8% (inactive),–
COc1cccc(NC(C)=[N+](C)CCNS(=O)(=O)c2ccc(Cl)cc2)c1,-23.4% (inactive),–
CCOc1ccc(C(=O)NC(=S)Nc2ccc(NC(=O)C(C)C)cc2)cc1[N+](=O)[O-],5.95% (inactive),–
Cc1nc(C)c2c(c1C(F)(F)F)-c1ccccc1C2(F)F,-11.9% (inactive),–
Cc1ccccc1NC(=O)NCc1ccco1,8.72% (inactive),–
CSCCNC(=O)c1ccc2nc(Cc3ccccc3F)oc2c1,-0.744% (inactive),–
Cc1cc(NS(=O)(=O)c2ccc(NC(=O)c3cccnc3)cc2)nc(C)n1,-9.45% (inactive),–
Cc1cc(C(=O)COC(=O)CNC(=O)c2ccc(F)cc2)c(C)n1Cc1ccco1,-3.47% (inactive),–
CC(=O)c1sc(NC(=O)c2ccc(C)cc2)nc1C,-8.46% (inactive),–
Nc1nonc1-n1nnc(C(=O)N/N=C/c2cc(Br)ccc2O)c1CSC1=NCCS1,–,6.51 µM (active)
O=C(CCC1CCCN(C(=O)c2ccc(F)c(F)c2)C1)N1CCN(c2ccccn2)CC1 (stereo not drawn),–,18.4 µM (active)
O=C1c2ccccc2-c2ncnc3c(N4CCOCC4)cc(N4CCOCC4)c1c23,–,10.3 µM (active)
O=C(O)Cc1sc(-c2ccccc2)nc1-c1cccs1,-3.31% (inactive),–
CC(C)CN(C(=O)Cn1c(=O)cnc2ccccc21)C1CCS(=O)(=O)C1 (stereo not drawn),-1.96% (inactive),–
COc1ccc(NS(=O)(=O)c2cccc3nsnc23)cc1Cl,-1.64% (inactive),–
